PubChem BioAssay (NCI)
Compounds without any hit were thinned out: in the full panel of roughly 83,000, 20% have a hit.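 How to read the values: 0–100, growth inhibition (40 = 60% inhibited); 0, no net growth; -100 to 0, cell death (-40 = 40% of starting cells died; -100 = all dead).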 Values without a mark were called inactive. The source made the active and inactive calls. How the source made its calls: active means growth percent below 10; inactive means the rest.

Tests used:
Experiment in all cases: NCI-60 one-dose screen, 48 h (100 = growth as untreated, 0 = no growth, -100 = all killed)
Settings in all cases: 10 µM unless noted
[1] = test system: DU-145 prostate
[2] = test system: K-562 leukemia
[3] = test system: MALME-3M melanoma
[4] = test system: MDA-MB-231 breast
[5] = test system: RXF 393 renal
[6] = test system: SF-268 CNS
[7] = test system: SF-295 CNS
[8] = test system: SF-539 CNS
[9] = test system: UACC-257 melanoma
[10] = test system: M14 melanoma
[11] = test system: HCT-15 colon
[12] = test system: HT29 colon
[13] = test system: SNB-75 CNS
[14] = test system: SNB-19 CNS
[15] = test system: U251 CNS
[16] = test system: PC-3 prostate
[17] = test system: SK-MEL-5 melanoma
[18] = test system: UACC-62 melanoma
[19] = test system: LOX IMVI melanoma
[20] = test system: SK-MEL-28 melanoma

O=C(CCl)NNc1nccc(Nc2ccc(S(=O)(=O)Nc3ccncc3)cc2)n1
growth [1]: 32.1% | growth [2]: 17.6% | growth [3]: 32.2% | growth [4]: 46.7% | growth [5]: 48.2% | growth [6]: 37.6% | growth [7]: 67.7% | growth [8]: 5.24% (active) | growth [9]: 52.1% | growth [10]: 45.2% | growth [11]: 22.2% | growth [12]: 27.4% | growth [13]: 54.7% | growth [14]: 31.1% | growth [15]: -9.06% (active) | growth [16]: 56% | growth [17]: 7.95% (active) | growth [18]: 31.4% | growth [19]: 17.6% | growth [20]: 53.7%

N#Cc1c(-c2ccccc2)nc(SCC(O)CN2CCOCC2)nc1N1CCOCC1 (stereo not given)
growth [1]: 61.7% | growth [2]: 90% | growth [3]: 23.1% | growth [4]: 77.3% | growth [5]: 72.5% | growth [6]: 62.3% | growth [7]: 43.6% | growth [8]: 56.6% | growth [9]: 17.1% | growth [10]: 59.9% | growth [11]: 80.1% | growth [12]: 68.5% | growth [13]: -4.63% (active) | growth [14]: 65.8% | growth [15]: 81.4% | growth [16]: 56.5% | growth [17]: 66.6% | growth [18]: 42.9% | growth [19]: 78% | growth [20]: 59.9%

CCCCCCCCCCCCCOC(=O)c1c(C)[nH]c(/C=C2\N=C(c3ccc[nH]3)C=C2OC)c1C
growth [1]: 29.3% | growth [2]: 5.53% (active) | growth [3]: 41.8% | growth [4]: 19.6% | growth [5]: 27.7% | growth [6]: 34.2% | growth [7]: 49.9% | growth [8]: 10.8% | growth [9]: 38.7% | growth [10]: 1.88% (active) | growth [11]: 4.86% (active) | growth [12]: 8.1% (active) | growth [13]: 21.2% | growth [14]: 48.1% | growth [15]: 23.9% | growth [16]: 27.6% | growth [17]: -89.1% (active) | growth [18]: -19.1% (active) | growth [19]: -56.4% (active) | growth [20]: 30.2%

O=C(NNc1cnccn1)c1nc2cc(F)ccc2n2cccc12
growth [1]: 25.7% | growth [2]: 10.8% | growth [3]: 11% | growth [4]: 27.5% | growth [5]: 9.53% (active) | growth [6]: 26% | growth [7]: 12.9% | growth [8]: 5.57% (active) | growth [9]: -9.5% (active) | growth [10]: 5.33% (active) | growth [11]: 25.7% | growth [12]: 27.9% | growth [13]: 41.1% | growth [14]: 26.2% | growth [15]: 14% | growth [16]: 29.4% | growth [17]: -48.2% (active) | growth [18]: -21.1% (active) | growth [19]: -53.5% (active) | growth [20]: 21%

CN(Cc1ccccc1)c1nc(Cl)c(C2CC(c3ccccc3)=NN2c2ccccc2)s1 (stereo not given)
growth [1]: 102% | growth [2]: 79.9% | growth [3]: 90.3% | growth [4]: 101% | growth [5]: 101% | growth [6]: 86.6% | growth [7]: 101% | growth [8]: 98.9% | growth [9]: 93% | growth [10]: 96.6% | growth [11]: 94.2% | growth [12]: 80.8% | growth [13]: 82.3% | growth [14]: 100% | growth [15]: 90.2% | growth [16]: 83.2% | growth [17]: 98.8% | growth [18]: 88.8% | growth [19]: 88.4% | growth [20]: 98.2%

CC1(C)C(N)=Nc2cc(OCCCN3Cc4ccccc4C3)c(OCC3CC3)cc21
growth [1]: 93.8% | growth [2]: 38.8% | growth [3]: -14% (active) | growth [4]: 49.1% | growth [5]: 69.3% | growth [6]: 80.2% | growth [7]: 78.3% | growth [8]: 70.3% | growth [9]: 1.23% (active) | growth [10]: -45.1% (active) | growth [11]: 40% | growth [12]: 31.6% | growth [13]: 77.3% | growth [14]: 85.2% | growth [15]: 56.4% | growth [16]: 49.6% | growth [17]: 53.1% | growth [18]: 78% | growth [19]: 33.7% | growth [20]: 56.2%

Cc1ccc(C)c(/C=C2\CN(C(=O)OC(C)(C)C)C/C(=C\c3cc(C)ccc3C)C2=O)c1
growth [1]: 37.7% | growth [2]: 7.09% (active) | growth [3]: 67.7% | growth [4]: 92.1% | growth [5]: 91.1% | growth [6]: 53.6% | growth [7]: 55.9% | growth [8]: 94.9% | growth [9]: 59.4% | growth [10]: 20.1% | growth [11]: 19.4% | growth [12]: 9.93% (active) | growth [13]: 78.5% | growth [14]: 59.9% | growth [15]: 15.9% | growth [16]: 46.6% | growth [17]: 45% | growth [18]: 37.3% | growth [19]: 0.926% (active) | growth [20]: 41.3%
